This is a sample that favours compounds with a hit; in the whole collection about 1.3% have one here.
CRFR2-BP ag – agonists of CRF-BP/CRF-R2 complex, primary screen, cell-based, HEK293, calcium dye fluorescence, uHTS. calcium dye fluorescence (FLIPR); percent of saturating CRF peptide response. activation, % at 13.2 µM. CRF-binding protein / CRF receptor 2 complex (human). AID 588473, 2011. 0.46% of 350,000 active;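 active means activation of at least 50%, plus an integration ratio under a set limit after plate pattern correction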;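 further: plate controls were neutral control wells without compound for no effect and CRF at EC100 for full effect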
CRFBP-R2 block – antagonists of CRF-BP/CRF-R2 complex, primary screen, cell-based, HEK293, calcium dye fluorescence, uHTS. CRF-induced calcium fluorescence. AID 588475, 2011. inhibition, % at 11.8 µM. 0.59% of 350,000 active;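 active means inhibition of the ligand-induced calcium signal above about 50% at the single tested concentration, limit read from the data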
cardiac RTF act – cardiac RTF calcium sensitivity activators, primary screen, biochemical, IANBD-TnC fluorescence, EC20 calcium | Troponin I, cardiac muscle (Homo sapiens) + Troponin T, cardiac muscle (Homo sapiens) + … | IANBD-labeled TnC RTF fluorescence at EC20 calcium; 0% EC20 calcium, 100% full calcium | activation, % at 7.2 µM | 0.24% of 340,000 active;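 active means activation above the mean over all tested compounds plus 3 SD, cut at about 30% in these data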;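 further: rise in fluorescence read as greater calcium sensitivity of cardiac thin filaments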
RTF Ca sens inh – cardiac RTF calcium sensitivity inhibitors, primary screen, biochemical, IANBD-TnC fluorescence, EC70 calcium. 0.12% of 340,000 active. inhibition, % at 7.15 µM. IANBD-labeled cardiac RTF, Ca2+ fluorescence. Troponin I, cardiac muscle (Homo sapiens) + Troponin T, cardiac muscle (Homo sapiens) + …;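 active means inhibition above the mean inhibition of all tested compounds plus 3 SD, cut at about 17% in these data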;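 further: assay run at fixed EC70 calcium of 1.6 mM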
* hit, by the source's call; i = inactive; · = no result shown; ! = a repeat was not active.

SMILES	CRFR2-BP ag	CRFBP-R2 block	cardiac RTF act	RTF Ca sens inh
Cc1cccc(N2CCN(C(=O)CCc3nc4ccccc4c(=O)[nH]3)CC2)c1C	-5	74*	-2	1
C=CCn1c(SCC(=O)N2CCCCC2)nnc1-c1ccncc1	-1	8	-6	-5
Cc1ccc(C)c(Cn2nc(-c3ccccc3)ccc2=O)c1	-1	-5	-12	-1
S=C1SCN(Cc2cccnc2)CN1Cc1cccnc1	101*	-107	-1	3
Cn1cc(C=O)c2cc(F)ccc21	1	12	4	-17
O=c1oc2ccccc2cc1-c1nnc(-c2cccc(Br)c2)o1	0	22	1	-1
CCN1/C(=C/C=C/c2oc3ccc(-c4ccccc4)cc3[n+]2CC)Oc2ccc(-c3ccccc3)cc21	227*	-171	998*	i
Cc1ccc(N=Cc2sc(O)c3ccccc23)cc1	59*	-88	27	-41
OCC[C@@H]1C[C@H](O)[C@@H](O)[C@]2(OCCc3ccccc32)O1	0	3	2	5
C=CCN(c1ccccc1)S(=O)(=O)c1cccc(C(=O)O)c1	-5	98*	2	-10
COc1ccc(N2C(=O)c3cccc4c(N(C)CCO)ccc(c34)C2=O)cc1	77*	-57	48*	-71
CCOC(=O)C1=NN(C(=O)COc2ccccc2)C(O)(c2ccc(Cl)cc2)C1 (stereo not given)	0	-20	-3	-11
CC[n+]1c(/C=C/C=C/N(C(C)=O)c2ccccc2)sc2cc(OC)ccc21	146*	-127	·	·
Cc1cc(C)n(CCC(=O)N=Nc2c(O)[nH]c3ccc(Br)cc23)n1	1	93*	-6	-1
Cc1ccc(/C=C2/SC(=S)N(c3ccc(S(=O)(=O)Nc4nccs4)cc3)C2=O)cc1	-1	59*	7	-3
O=C(c1cccs1)N1CCN(c2ncc(Br)cn2)CC1	0	-4	-2	-10
O=C(CSc1nc2ccccc2n1CCc1ccccc1)N1CCOCC1	-2	3	6	-12
CCCOC1CCCN(C(=O)CCc2nnc(-c3ccc4c(c3)OCO4)o2)C1 (stereo not given)	-2	5	-2	2
COc1ccc(C(=O)/C=C/c2ccc(N(C)C)cc2)c(OC)c1	103*	-56	81*	-133
O=C(CCN1C(=O)/C(=C/c2ccccc2)SC1=S)NNC(=O)c1cccnc1	0	-39	35*	-43
CC(C)OC(=O)CC(=O)c1sc2nc3c(cc2c1N)CN(C)CC3	103*	-72	·	·
Cc1ccc2nc(NCCC(=O)O)nc(-c3ccccc3)c2c1	146*	38	5	-6
CCOC(=O)C1=C(CCc2ccccc2)NC(=O)NC1c1cccc([N+](=O)[O-])c1 (stereo not given)	1	58*	6	2
Cc1ccc(NC(=O)Cn2c(=O)oc3ccccc32)c(C)c1	0	2	-6	0
CCN1C(=O)[C@H]2[C@@H](c3ccc(-c4ccc(Cl)c(Cl)c4)c(OC)c3)N3CCCC[C@@]3(C(=O)OC)[C@H]2C1=O	3	-4	8	-9
SMILES	CRFR2-BP ag	CRFBP-R2 block	cardiac RTF act	RTF Ca sens inh
CC1CC1c1ccc(/C=C(\C#N)C(=O)Nc2cccc(Cl)c2Cl)o1 (stereo not given)	59*	-75	19	-10
O=C(C[C@H]1C[C@H](C(=O)N2CCCCC2)[C@@]2(CCc3ccccc3)c3[nH]c4ccc(Cl)cc4c3CCN2C1=O)NCCN1CCOCC1	57*	-3	-2	-2
CC(Sc1ccccc1)C(=O)NCC(c1ccco1)N1CCCCC1 (stereo not given)	-1	0	4	-2
Cn1c(=O)c(=O)n(C)c2cc(S(=O)(=O)N3CC(=O)N(CCc4ccccc4)C(=O)C3)ccc21	3	-6	-1	-7
Cn1c(COc2ccc([N+](=O)[O-])cc2)nnc1SCC(N)=O	-2	-4	4	7
CCc1ccc[n+](-c2[nH]c(=O)sc2/C=N/N=C(\[O-])c2ccncc2)c1	1	6	4	-1
CCc1nnc(NC(=O)CSc2nnc3nc(C)cc(C)n23)s1	2	-1	2	2
